39 molecules from PubChem BioAssay (NCI) can be followed below.

The panel holds about 83,000 compounds, 20% with a hit somewhere; the sample as a whole holds those more often.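 Interpretation: 100, growth as untreated; towards 0, rising growth inhibition; 0, no net growth; 0 to -100, cell death. Compounds scoring below 10 were considered active.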 Activity calls are given as the source filed them.

In one assay the test system is SNB-75 CNS. Kind of assay: NCI-60 one-dose screen, 48 h (100 = growth as untreated, 0 = no growth, -100 = all killed). Particulars: 10 µM unless noted.
In the case of `O=C1c2ccccc2NC(c2cn(-c3ccccc3)nc2-c2cccs2)N1Cc1ccccc1` (centres undefined), the growth is 87.7% (inactive).

Regarding `COC(=O)[C@]12CC[C@@H](C)[C@H](C)[C@@H]1C1=CC[C@@H]3[C@@]4(C)C[C@@H](O)[C@H](O)[C@@](C)(CO)C4=CC[C@@]3(C)[C@]1(C)CC2`, the growth was -58.7% (active). `Cn1c(=O)c2c(nc(Br)n2CC(=O)Nc2ccc(F)cc2)n(C)c1=O`: the growth is 83.4% (inactive).

For the molecule `CCN(CC)CCCCCCNc1ccnc2cc(Cl)ccc12`, the growth was 87% (inactive).

Regarding `C#CCC(C)(O)/C=C/C1=C(C)CCCC1(C)C` (centres undefined), the growth is 87% (inactive).

A further assay concerns SNB-19 CNS. The assay is described as above. Particulars: 10 µM unless noted.
As to `CC(C)(C)c1ccc(OCCCCCCCN2CCNCC2)cc1`, the growth was 54.4% (inactive).

For the molecule `O=Cc1nc2ccccc2[nH]1`, the growth is 101% (inactive).

On to `C[C@]12CC[C@@H]3c4ccc(O)cc4CC[C@H]3[C@@H]1C[C@H](O)[C@@H]2O`, for which the growth was 102% (inactive).

Take `Cn1c(=O)c2c(ncn2CCC(=O)Nc2ccc(F)cc2)n(C)c1=O`: the growth is 102% (inactive).

Consider `CN(C)CCCCC(C(=O)CBr)(c1ccccc1)c1ccccc1`, for which the growth is 82.6% (inactive). Turning to `C[C@@H]1CCCCCCCCC[C@H](O)C(=O)C[C@@H](SC[C@@H](O)C(=O)O)C(=O)O1`, the growth is 102% (inactive). Regarding `O=C(N/N=C/c1ccccc1SSc1ccccc1/C=N/NC(=O)c1ccccc1)c1ccccc1`, the growth is 44.8% (inactive). For `CC/C=C\C[C@H]1CC=C2C(=O)C=C[C@@H]2CC=CCCCC(=O)O[C@@H](CCCCC)CC=C2C(=O)C=C[C@@H]2CC=CCCCC(=O)O[C@@H](CCCCC)CC=C2C(=O)C=C[C@@H]2CC=CCCCC(=O)O[C@@H](CCCCC)CC=C2C(=O)C=C[C@@H]2CC=CCCCC(=O)O1`, the growth is 25.7% [7.9 µM] (inactive). On the same count and under the same terms, as for `COc1ccc(NC(=S)N/N=C/c2ccccc2SSCCC(=O)OC[C@H]2O[C@H](O)[C@H](O)[C@@H](O)[C@@H]2O)cc1`, the figure is 72.2% (inactive); as for `Fc1ccc(Nc2nnc(-c3ccc(Cl)cc3)o2)cc1`, 101% (inactive).

`COC(=O)[C@]12CC[C@@H](C)[C@H](C)[C@@H]1C1=CC[C@@H]3[C@@](C)(CC#N)C4=C(C[C@@]3(C)[C@]1(C)CC2)OC[C@]4(C)C=O`: the growth was 8.5% (active). On the same count and under the same terms, as for `COc1ccc(/C=C/C(=O)NCC(C)O)cc1` (centres undefined), the figure is 109% (inactive). Consider `COc1cnc2c(c1)C(=O)c1c-2n(CCCNC(C)C)c(=O)c2cc([N+](=O)[O-])ccc12`, for which the growth is -44.7% (active). Regarding `Cn1cc(-c2csc(-c3cn(CCNC(=O)OC(C)(C)C)c4ccc(F)cc34)n2)c2cccnc21`, the growth was 90.3% (inactive). On the same count and under the same terms, then `NCCn1cc(-c2nc(-c3c[nH]c4ncccc34)cs2)c2cc(F)ccc21`, with 86.1% (inactive); and `Cc1cc(N2CCCCC2)nc(N(CCNc2ccnc3cc(Cl)ccc23)Cc2ccco2)n1`, with -69.9% (active). On to `Fc1ccc(Nc2nc(Nc3ccc(-c4nc5ccccc5[nH]4)cc3)nc(N3CCCC3)n2)cc1`, for which the growth was 103% (inactive). For the molecule `Brc1ccc2c(c1)c(-c1nc(-c3c[nH]c4ncccc34)cs1)cn2CCCN1CCCCC1`, the growth is -68.3% (active).

Consider `O=C1CNCCN1`, for which the growth was 104% (inactive). In the case of `COC(=O)[C@]12CC[C@@H](C)[C@H](C)[C@@H]1C1=CC[C@@H]3[C@@]4(C)CC(=O)[C@H](OC(=O)c5ccco5)[C@@]5(C)COC(=C45)C[C@@]3(C)[C@]1(C)CC2`, the growth is 40.4% (inactive). `NCCn1cc(-c2nc(-c3c[nH]c4ncccc34)cs2)c2cc(Br)ccc21`: the growth was 79.3% (inactive). The same measure, in the same setting: as for `Cc1cc(N2CCCCC2)nc(N(CCCNc2ccnc3cc(Cl)ccc23)Cc2ccco2)n1`, the figure is 27.4% (inactive). On to `CCCCC[C@H]1CC=C2C(=O)C=C[C@@H]2CC=CCCCC(=O)O[C@@H](CCCCC)CC=C2C(=O)C=C[C@@H]2CC=CCCCC(=O)O[C@@H](CCCCC)CC=C2C(=O)C=C[C@@H]2CC=CCCCC(=O)O1`, for which the growth is 9.32% [8.75 µM] (active). Still for that read-out and setting: then `CCC(CC)C(=O)OC(C)COc1ccc(C(C)(C)C)cc1` (centres undefined), with 103% (inactive); and `CC/C(=N/NC(N)=O)c1ccccc1`, with 108% (inactive).

In the case of `N#CC1=C(N)Oc2c(sc3c(F)cccc23)C1c1ccc(Cl)cc1` (centres undefined), the growth is 29.2% (inactive). As to `CCCCC[C@H]1C/C=C2/C(=O)C(Cl)=C[C@@H]2C/C=C\CCCC(=O)O[C@@H](CCCCC)C/C=C2/C(=O)C(Cl)=C[C@@H]2C/C=C\CCCC(=O)O1`, the growth is -57.8% (active). The same measure, in the same setting: as for `c1ccc(-c2nc(Nc3ccc(-c4nc5ccccc5[nH]4)cc3)nc(N3CCOCC3)n2)cc1`, the figure is -18.6% (active); as for `Fc1ccc2c(c1)c(-c1nc(-c3c[nH]c4ncccc34)cs1)cn2CCCN1CCCCC1`, 60.1% (inactive); as for `CN(C)c1ccc(N=C2C=CC(=O)C=C2)cc1`, 83.6% (inactive). `Cc1ccncc1C(=O)O`: the growth was 92.9% (inactive). On the same count and under the same terms, then `COc1cc2ncnc(Nc3ccc(Oc4ccnc(C)c4)c(C)c3)c2cc1NC(=O)CC1CCSS1` (centres undefined), with -32.2% (active); and `O=C1Nc2ccccc2/C1=C/c1cn(CCCn2c3ccccc3c(=O)c3ccccc32)c2ccccc12`, with 98.2% (inactive). `CCCCC[C@H]1CC=C2C(=O)C(Cl)=C[C@@H]2CC=CCCCC(=O)O[C@@H](CCCCC)CC=C2C(=O)C(Cl)=C[C@@H]2CC=CCCCC(=O)O[C@@H](CCCCC)CC=C2C(=O)C(Cl)=C[C@@H]2CC=CCCCC(=O)O1`: the growth was 61.3% [8 µM] (inactive). Same read-out and setting: then `O=C1c2ccccc2NC(c2cn(-c3ccccc3)nc2-c2cccs2)N1Cc1ccccc1` (centres undefined), with 95.4% (inactive). Same read-out and setting: then `COC(=O)[C@]12CC[C@@H](C)[C@H](C)[C@@H]1C1=CC[C@@H]3[C@@]4(C)C[C@@H](O)[C@H](O)[C@@](C)(CO)C4=CC[C@@]3(C)[C@]1(C)CC2`, with -80.4% (active); and `Cn1c(=O)c2c(nc(Br)n2CC(=O)Nc2ccc(F)cc2)n(C)c1=O`, with 97.5% (inactive).

Turning to `CCN(CC)CCCCCCNc1ccnc2cc(Cl)ccc12`, the growth was 113% (inactive). Regarding `C#CCC(C)(O)/C=C/C1=C(C)CCCC1(C)C` (centres undefined), the growth was 95.8% (inactive).
